Records with an inconclusive call do not appear. Activity calls are given as the source filed them. Calls come from the whole dose curve.
Biological target: 5-hydroxytryptamine receptor 2A (Homo sapiens) (UniProt P28223)
Assay: 5-hydroxytryptamine receptor 2A (HTR2A) small molecule agonists, cell-based qHTS assay (AID 1963587); note: nearly all actives have a fitted effect of over 30% in size
Conditions: HTR2A-CHO cells, calcium flux fluorescence, agonist mode; series mostly up to 76.8 µM; activation: at the top concentration
Description: National Center for Advancing Translational Sciences [NCATS]
Division of Preclinical Innovation [DPI]
U.S. Environmental Protection Agency [EPA]
National Institutes of Environmental Health Sciences [NIEHS]
National Toxicology Program [NTP]
U.S. Food and Drug Administration [FDA]
The HTR2A receptor is a subtype of the 5-HT2 receptor that belongs to the serotonin receptor family and is a G protein-coupled receptor (GPCR). The HTR2A-CHO cell line stably expressing human 5-hydroxytryptamine receptor 2A (HTR2A) can be used for screening agonists of interactions between 5-HT2 and its ligands. The HTR2A-CHO calcium flux assay is a homogeneous fluorescence-based assay for detecting the intracellular calcium level using FDSS kinetic plate reader system.
HTR2A-CHO cells were dispensed at 2000 cells/3uL/well in 1536-well black-clear bottom plates using a Multidrop Dispenser. After the assay plates were incubated at a 37 C/5% CO2 incubator for 18 h, 3 uL of Dye Loading Buffer was transferred to the assay plate by a Flying Reagent Dispenser. The assay plates were incubated at 37 C for 1h. For agonist mode, 23 nL of compounds dissolved in DMSO, positive controls or DMSO only was transferred to the assay plate by a pin tool. The fluorescence intensity in the plates was measured using FDSS 7000EX kinetic plate reader for 2 min at 1 sec intervals.
% is set by controls: 0 for no effect and ±100 for the full control effect; potency is the fitted concentration of half-maximal effect.

5-hydroxytryptamine receptor 2A (Homo sapiens), sequence (P28223 whole entry, looked up): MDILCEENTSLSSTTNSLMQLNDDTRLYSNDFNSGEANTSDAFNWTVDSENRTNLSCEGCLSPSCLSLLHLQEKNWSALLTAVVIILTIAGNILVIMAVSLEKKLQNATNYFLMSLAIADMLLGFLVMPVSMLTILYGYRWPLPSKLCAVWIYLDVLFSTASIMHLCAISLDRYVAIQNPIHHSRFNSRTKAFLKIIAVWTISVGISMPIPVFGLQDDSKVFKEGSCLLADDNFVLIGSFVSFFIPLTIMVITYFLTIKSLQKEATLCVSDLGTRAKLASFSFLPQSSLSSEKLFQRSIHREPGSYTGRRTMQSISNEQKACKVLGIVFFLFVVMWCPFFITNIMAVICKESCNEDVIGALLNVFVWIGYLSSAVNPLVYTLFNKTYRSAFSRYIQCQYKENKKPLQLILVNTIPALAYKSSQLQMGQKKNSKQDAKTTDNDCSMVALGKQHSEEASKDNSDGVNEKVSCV

SMILES | activation | Potency
Clc1ccc(Nc2nnc(Cc3ccncc3)c3ccccc23)cc1 | 11.1% [at 35.6 µM] (inactive) | 
CCCCN(CCCC)C(=S)SSC(=S)N(CCCC)CCCC | 0.267% (inactive) | 
CC(C)(C)C1=CC(=O)C=C(C(C)(C)C)C1=O | 1.44% (inactive) | 
CCCCCCC(=O)c1ccccc1 | 2.22% (inactive) | 
CCCCCC(CO)CCC (stereo not given) | 0.108% (inactive) | 
O=c1cc(O)c(Cl)c[nH]1 | -9.14% [at 35.6 µM] (inactive) | 
CCOCCn1c(N2CCCN(C)CC2)nc2ccccc21 | -7.55% [at 35.6 µM] (inactive) | 
O=S(=O)(Oc1ccc(Cl)cc1)c1ccccc1 | -0.195% (inactive) | 
O=S1(=O)CCCC1 | -0.945% (inactive) | 
C=CC(=O)OCCOc1ccccc1 | -10.9% (inactive) | 
CC1CCN(CCCC(=O)c2ccc(F)cc2)CC1 | -20.5% [at 35.6 µM] (inactive) | 
CCCCCCCCCCCCCCCCN |  | 23.9 µM (active)
CC(C)c1nnc2ccc(-c3ocnc3-c3cc(F)ccc3F)cn12 | 1.29% (inactive) | 
CC(=O)Nc1ccc(S(=O)(=O)Cl)cc1 | 5.32% (inactive) | 
C[C@]12CCC(=O)C=C1C=C[C@@H]1[C@@H]2CC[C@@]2(C)[C@H]1CC[C@@]21CCC(=O)O1 | 13.9% [at 35.6 µM] (inactive) | 
OCCOc1cccc(OCCO)c1 | 3.05% (inactive) | 
COC(C)(C)OC | -0.566% (inactive) | 
CC(C)(C)c1cc(CO)cc(C(C)(C)C)c1O | -0.201% (inactive) | 
NC(CSCC(=O)O)C(=O)O (stereo not given) | 0.214% [at 35.6 µM] (inactive) | 
N=C1N=C(N)c2cc3ccccc3cc21 | -26.2% (inactive) | 

SMILES | activation | Potency
CCCCCCCCCCCCC1CO1 (stereo not given) | -2.43% (inactive) | 
COc1cc(N)ccc1C | -0.504% (inactive) | 
CCCCN(CCCC)CC(O)c1cc(Cl)cc2c1-c1ccc(Cl)cc1/C2=C/c1ccc(Cl)cc1 (stereo not given) | 10.5% [at 35.6 µM] (inactive) | 
N#Cc1nc(Cl)c(Cl)c(Cl)c1Cl | -11.6% (inactive) | 
C=COCCOCCOC=C | 2.34% (inactive) | 
CCCCOC(=O)CO | 0.885% (inactive) | 
COC(=O)CC(=O)C(C)(C)C | -0.178% (inactive) | 
CSc1ccc(O)cc1C | -10.4% (inactive) | 
O=C(O)CN(CCOCCOCCN(CC(=O)O)CC(=O)O)CC(=O)O | -0.693% [at 0.292 µM] (inactive) | 
CC(=O)NCCCS(=O)(=O)O |  | 18.9 µM (active)
CC(CC=O)CCCC(C)(C)O (stereo not given) | -2.4% (inactive) | 
O=C(Cl)c1cc(C(=O)Cl)cc(C(=O)Cl)c1 | 19.6% (inactive) | 
Oc1ccc(N=Nc2ccccc2)cc1 | -0.778% (inactive) | 
COc1ccnc2c1CCCCC2S(=O)c1nc2ccccc2[nH]1 (stereo not given) | -5.84% [at 35.6 µM] (inactive) | 
N[C@@H](C(=O)N[C@@H]1C(=O)N2C(C(=O)O)=C(Cl)CS[C@H]12)c1ccccc1 | -1.95% [at 7.02 µM] (inactive) | 
COc1cc2c(cc1OC)[C@@H]1CC(=O)[C@@H](CC(C)C)CN1CC2 | -2% [at 35.6 µM] (inactive) | 
CCCCC(CC)C(=O)OCCOCCOCCOCCOC(=O)C(CC)CCCC (stereo not given) | 0.614% (inactive) | 
COc1ccc(C2CNC(=O)C2)cc1OC1CCCC1 (stereo not given) | 0.928% [at 35.6 µM] (inactive) | 
Cc1cccc2c1cc1ccc3cccc4ccc2c1c34 | 3.63% (inactive) | 
CCc1cccc2c(CCO)c[nH]c12 | -0.0226% [at 35.6 µM] (inactive) | 

From PubChem BioAssay (Tox21)
